Compound activity (PubChem BioAssay)
LmPK inh: LmPK (Leishmania mexicana) enzyme inhibition. Q27686. Potency, µM (series often up to 57.5 µM), for the others: at the highest dose activity change, negative = inhibition, usual class: inhibitors. purified LmPK, Kinase-Glo ATP luminescence, 1 h. 290,000 tested, 0.37% active; note: potency is the fitted concentration of half-maximal effect; % is set by controls: 0 for no effect and ±100 for the full control effect
Target sequence (Q27686 whole entry, looked up): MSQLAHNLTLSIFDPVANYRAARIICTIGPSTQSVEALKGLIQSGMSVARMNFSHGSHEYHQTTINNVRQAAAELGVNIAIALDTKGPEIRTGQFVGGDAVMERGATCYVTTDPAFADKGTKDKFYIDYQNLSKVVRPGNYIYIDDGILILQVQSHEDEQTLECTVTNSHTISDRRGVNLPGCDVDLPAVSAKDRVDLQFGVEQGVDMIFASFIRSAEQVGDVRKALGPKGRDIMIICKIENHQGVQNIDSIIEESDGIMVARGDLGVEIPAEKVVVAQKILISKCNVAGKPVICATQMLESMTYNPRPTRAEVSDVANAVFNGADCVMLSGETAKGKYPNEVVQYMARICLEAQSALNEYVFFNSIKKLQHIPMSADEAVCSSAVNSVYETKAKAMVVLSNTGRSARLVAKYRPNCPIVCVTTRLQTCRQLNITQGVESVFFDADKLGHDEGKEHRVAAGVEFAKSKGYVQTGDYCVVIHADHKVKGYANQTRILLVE
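qHTS format; LmPK 0.1 nM; substrates PEP 0.5 mM and ADP 0.1 mM. One-hour room-temperature incubation, then coupled luciferase luminescence; 0.5 nM enzyme wells mark activation.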
Shiga inhibitor: inhibitors of Shiga toxin in Vero cells; Vero cells, Shiga toxin protein synthesis inhibition reporter; inhibition, % at 38.7 µM; 290,000 tested, 9.2% active; in the data active = inhibition mostly above about 28%, no sharp cut-off; inactive = mostly below about 43%; note: 0% is about no effect
NS1 function inh: blocks influenza NS1 protein function; 270,000 tested, 0.4% active; Potency, µM (doses to about 46.1 µM), without a hit: at the top dose activity, positive = more growth; calls by dose curve; note: potency is the fitted concentration of half-maximal effect; actives are rising curves; nearly all actives have a fitted effect of over 50% in size
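OD600 was taken as the measure of yeast growth restored by compound in an NS1-expressing S. cerevisiae strain. Cells had been washed out of glucose medium and diluted 1:100 into galactose -URA medium, pH 6.0.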
Cycloheximide cs: counter-screen hit for Shiga toxin inhibitors, cycloheximide; cell reporter, cycloheximide protein synthesis inhibition counterscreen; 300,000 tested, 12% active; AID 2314; max response, %; in the data active = max response mostly above about 13%, no sharp cut-off; inactive = mostly below about 14%; note: read at 38.3 µM for the half of the compounds with a filed dose; 0% is about no effect
Giardia FBPA inh: inhibitors of Giardia lamblia fructose-1,6-bisphosphate aldolase; A8B2U2; purified Giardia FBPA; Potency, µM (titrated, usually from 59.6 µM), for the others: top-dose activity, negative = inhibition, hits mostly inhibitors; 290,000 tested, 0.71% active; AID 2451; note: potency is the fitted concentration of half-maximal effect; % is set by controls: 0 for no effect and ±100 for the full control effect; nearly all actives have a fitted effect of over 55% in size
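40 nM FBPA preincubated 10 min at RT with compound (up to 57.5 uM final), then substrate plus GAPDH/TPI/NAD/arsenate coupling and diaphorase/resazurin added. Fluorescence read after 20 min at RT, 525/598 nm.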
Active calls of the source: *; i = inactive; u = inconclusive; x = no result given; [ ] = another dose, or the depositor's remark. In the library only some 14% were active in any assay of this set; here they are far more common. Unless noted, calls come from the whole dose curve; as a rule, active = well fitted curve in the direction sought with a large enough effect; inconclusive = small, poorly fitted or top-dose-only effect, or another doubt; inactive = no such curve, though single readings can be large; an effect the other way counts as inactive or inconclusive.

SMILES	LmPK inh	Shiga inhibitor	NS1 function inh	Cycloheximide cs	Giardia FBPA inh
Cc1nn(-c2ccccc2)cc1C(=S)Nc1ccccc1	4%	64*	-4%	27*	-1%
O=c1[nH][nH]cc1C=Nc1ccccc1O	-4%	-4	-100%	-5	12%
O=C(NNC(=S)Nc1ccccc1)c1ccc(O)cc1	-8%	73*	3%	45*	-1%
Cc1cccc(-c2noc(CNS(=O)(=O)c3ccccc3)n2)c1	8%	10	-4%	18*	11%
Cc1cccc(C)c1OCC(=O)N/N=C/c1cccnc1	5%	-7	1%	-3	-2%
Cc1ccc(S(=O)(=O)n2nc(-c3ccco3)nc2SCc2ccccc2)cc1	-3%	86*	-33%	34*	-10%
Cc1ccc(OCc2nc(C#N)c(N3CCCCC3)o2)cc1	-4%	14	-33%	18*	0%
CCC(=O)Nc1ccc(C2C(=O)c3ccccc3C2=O)cc1	1%	35	u	25*	-16%
O=C(O)C(Sc1ccc(Cl)cc1)Sc1ccc(Cl)cc1	x	x	-12%	x	x
Cc1nc2ccccc2cc1C(=O)N(C)Cc1ccccc1	6%	-6	8%	-1	-2%
COc1ccccc1N1CCN(C2CCCN(C(=O)CCc3cnn(C)c3)C2)CC1 (stereo unspecified)	0%	-7	5%	-3	-10%
CCN1CCN(c2nc3ccccc3s2)CC1	-2%	77*	-7%	33*	-4%
CC(C)=CCC/C(C)=C/COc1ccc2ccc(=O)oc2c1	3%	9	-4%	8	-2%
Cc1ccnc(NC(=S)NC(=O)c2ccco2)c1	-10%	96*	6%	40*	u
Cc1ccc2c(Cl)cc(Cl)c(OCC(=O)N3CCCC3)c2n1	6%	67*	x	35*	-15%
CCOC(=O)CNc1nc(C(C)(C)C)nc2c1nnn2Cc1ccccc1	11%	25	-2%	-2	-4%
CN(C(=O)CCN1C(=O)S/C(=C\c2ccccc2)C1=O)C1CCS(=O)(=O)C1 (stereo unspecified)	-1%	-1	-5%	1	13%
NC(=S)Nc1ccc(S(=O)(=O)c2ccc(NC(N)=S)cc2)cc1	9%	-8	13%	-2	-11%
O=C(Nc1nc2ccccc2n1CCN1CCCC1)c1ccc(Cl)cc1	0%	78*	-5%	16	17%
O=C(OCC(F)(F)F)c1cccc(COc2ccc3ccccc3c2)c1	-6%	140*	-2%	82*	-4%
O=C1c2ccccc2C(=O)N1CCC1=CCCCC1	-3%	89*	-6%	41*	1%
CN(c1ccccc1)S(=O)(=O)c1cccc(NC(=O)c2cc3ccccc3oc2=O)c1	-3%	66*	14%	61*	0%
CCOc1ccccc1NC(=O)c1nnn(CC(=O)Nc2cc(C)cc(C)c2)c1N	5%	18	4%	3	x
CCc1nnc(NC(=O)CSc2nnc(-c3ccccc3O)o2)s1	4%	92*	-3%	34*	0%
O=S(=O)(c1ccc(-c2n[nH]c(=S)o2)cc1)N1CCCCC1	-1%	-3	3%	-3	x
SMILES	LmPK inh	Shiga inhibitor	NS1 function inh	Cycloheximide cs	Giardia FBPA inh
Cc1cccn2c1nc(=S)n2C(=O)c1ccco1	10µM*	82*	7%	43*	-5%
COc1ccc(CCNC(=O)C(=O)NCC2OCCN2C(=O)c2ccc(Cl)cc2)cc1 (stereo unspecified)	0%	-2	1%	1	7%
CC(Cl)C(=O)NN=C(c1ccccc1)c1ccccc1 (stereo unspecified)	-2%	41	5%	16*	-13%
COc1cccc(-c2noc(C(C)n3nc(C)c([N+](=O)[O-])c3C)n2)c1 (stereo unspecified)	0%	9	-3%	18*	-1%
C[C@]1(c2ccccc2)O[C@@H]2C[C@@H]3[C@@H]4CCC5=CC(=O)C=C[C@@]5(C)[C@]4(F)[C@H](O)C[C@]3(C)[C@@]2(C(=O)CO)O1	x	x	-5%	x	x
CCCCC[C@]12Cc3cc(OC)c(OC)cc3[C@H](O1)c1c(cc(C)oc1=O)O2	-13%[11.5 µM]	i	3%	-3	16%[12.9 µM]
Nn1c(Nc2ccccc2)nc2ccccc21	u	58*	-17%	36*	-10%
CCCn1nnc(NC(=O)C(c2ccccc2)c2ccccc2)n1	0%	21	2%	-3	4%
c1ccc(-c2nc(-c3nccc4ccccc34)oc2-c2ccccc2)cc1	u	74*	-6%	46*	u
O=P1(O)OP(=O)(O)OP(=O)(O)O1.[Al]	x	-7	x	-6	3%
